Targets with a hit are over-represented here; the source holds about 7,900 in all. About 0.6% of all pairs of compound and target were hits. Unmarked numbers belong to inactive results.
Legend:
Assay in all cases: log2 fold change, soluble protein after heating vs DMSO (PISA); higher = thermal stabilisation; K562 cells, 10 uM, 30 min; active = over 0.2 and 3.5 SD of the protein, either way, in both replicates (recomputed)
[1] = compound: CC[C@@H]1C(=O)N(C)c2cnc(Nc3ccc(C(=O)NC4CCN(C)CC4)cc3OC)nc2N1C1CCCC1
Outline: (§1)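 Values are thermal stability changes relative to control samples and are taken from duplicates. They are stated as log2 fold changes. Before quantification by TMTpro 16plex LC-MS/MS with equalised channel sums, K562 cells at 2×10^6 cells/mL were treated with 10 μM compound for 30 min, heated in aliquots for 3 min across 48°C-58°C, pooled, extracted in PBS with 0.5% NP-40 at 4°C, and centrifuged at 21,000xg for 90 min to give the soluble supernatant.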

volasertib = compound: CC[C@@H]1C(=O)N(C)c2cnc(Nc3ccc(C(=O)N[C@H]4CC[C@H](N5CCN(CC6CC6)CC5)CC4)cc3OC)nc2N1C(C)C [volasertib]
Outline: as §1

[2] = compound: CC[C@H](C)N1C=C(C2=C(C=C(C=C21)C3=CN=C(C=C3)N4CCNCC4)C(=O)NCC5=C(C=C(NC5=O)C)C)C
Outline: as §1

epoxomicin = compound: CC[C@H](C)[C@@H](C(=O)N[C@@H]([C@@H](C)O)C(=O)N[C@@H](CC(C)C)C(=O)[C@]1(CO1)C)NC(=O)[C@H]([C@@H](C)CC)N(C)C(=O)C [epoxomicin]
Outline: as §1

[3] = compound: CCn1c(C(=O)N(C2CC2)C2CC2)cc2c3c(ncn3C)c(Nc3cc(C)n(C)n3)nc21
Outline: as §1

[4] = compound: CCn1cc(-c2ccnc3[nH]c(-c4cccc(CN(C)C)c4)cc23)c(-c2ccc(NC(=O)N(C)C)cc2)n1
Outline: as §1

[5] = compound: CN(C)CC(=O)Nc1ccc2[nH]c(=O)c3ccccc3c2c1
Outline: as §1

rosiglitazone = compound: CN(CCOC1=CC=C(C=C1)C[C@H]2C(=O)NC(=O)S2)C3=CC=CC=N3 (racemic) [rosiglitazone]
Outline: as §1

[6] = compound: CN1C2=C(C3=C1C(=O)N(N=C3)CC4=CC(=CC=C4)N)SC(=C2)S(=O)C
Outline: as §1

[7] = compound: CN1CCC(CNc2ccc3ncc(-c4cccc(OC(F)(F)F)c4)n3n2)CC1
Outline: as §1

saracatinib = compound: CN1CCN(CCOc2cc(OC3CCOCC3)c3c(Nc4c(Cl)ccc5c4OCO5)ncnc3c2)CC1 [saracatinib]
Outline: as §1

sotrastaurin = compound: CN1CCN(c2nc(C3=C(c4c[nH]c5ccccc45)C(=O)NC3=O)c3ccccc3n2)CC1 [sotrastaurin]
Outline: as §1

alvocidib = compound: CN1CC[C@H](c2c(O)cc(O)c3c(=O)cc(-c4ccccc4Cl)oc23)[C@H](O)C1 [alvocidib]
Outline: as §1

Tubastatin A = compound: CN1CCc2c(c3ccccc3n2Cc2ccc(C(=O)NO)cc2)C1 [Tubastatin A]
Outline: as §1

[8] = compound: CNC(=O)C1=CC=CC=C1NC2=NC(=NC=C2Cl)NC3=C(C=C(C=C3)N4CCOCC4)OC
Outline: as §1

defactinib = compound: CNC(=O)c1ccc(Nc2ncc(C(F)(F)F)c(NCc3nccnc3N(C)S(C)(=O)=O)n2)cc1 [defactinib]
Outline: as §1

rucaparib = compound: CNCc1ccc(-c2[nH]c3cc(F)cc4c3c2CCNC4=O)cc1 [rucaparib]
Outline: as §1

[9] = compound: CNc1nc(-c2ccc3c(N)n[nH]c3c2)cc(N2C[C@@H](C(=O)NC3CCCCC3)CC[C@H]2C)n1
Outline: as §1

encorafenib = compound: COC(=O)N[C@@H](C)CNc1nccc(-c2cn(C(C)C)nc2-c2cc(Cl)cc(NS(C)(=O)=O)c2F)n1 [encorafenib]
Outline: as §1

[10] = compound: COC(=O)[C@H](CCSC)NC(=O)C1=C(C=C(C=C1)NC[C@H](CS)N)C2=CC=CC=C2
Outline: as §1

UniProt Q9Y692, sequence (Q9Y692 whole entry, looked up): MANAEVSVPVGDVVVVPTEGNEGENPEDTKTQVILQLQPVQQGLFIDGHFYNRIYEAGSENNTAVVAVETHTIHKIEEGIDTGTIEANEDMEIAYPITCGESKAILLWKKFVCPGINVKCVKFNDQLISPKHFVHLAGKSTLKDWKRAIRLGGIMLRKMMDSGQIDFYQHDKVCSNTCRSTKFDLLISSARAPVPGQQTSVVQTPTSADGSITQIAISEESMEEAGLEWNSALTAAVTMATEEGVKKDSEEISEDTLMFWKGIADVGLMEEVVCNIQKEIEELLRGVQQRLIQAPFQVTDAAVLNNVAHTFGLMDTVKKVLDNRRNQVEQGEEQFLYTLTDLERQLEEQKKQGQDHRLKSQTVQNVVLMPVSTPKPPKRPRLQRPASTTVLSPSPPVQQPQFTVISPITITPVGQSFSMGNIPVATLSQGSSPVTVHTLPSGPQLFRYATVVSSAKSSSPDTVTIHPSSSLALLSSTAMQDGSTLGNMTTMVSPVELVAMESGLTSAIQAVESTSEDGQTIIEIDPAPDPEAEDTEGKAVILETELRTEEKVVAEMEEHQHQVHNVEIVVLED
UniProt P01112, sequence (P01112 whole entry, looked up): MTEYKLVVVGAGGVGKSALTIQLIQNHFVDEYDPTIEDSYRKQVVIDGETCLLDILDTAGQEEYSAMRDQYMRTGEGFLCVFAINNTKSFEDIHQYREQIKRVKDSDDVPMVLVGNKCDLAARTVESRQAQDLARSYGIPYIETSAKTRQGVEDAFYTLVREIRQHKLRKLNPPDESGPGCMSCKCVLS
UniProt P15976, sequence (P15976 whole entry, looked up): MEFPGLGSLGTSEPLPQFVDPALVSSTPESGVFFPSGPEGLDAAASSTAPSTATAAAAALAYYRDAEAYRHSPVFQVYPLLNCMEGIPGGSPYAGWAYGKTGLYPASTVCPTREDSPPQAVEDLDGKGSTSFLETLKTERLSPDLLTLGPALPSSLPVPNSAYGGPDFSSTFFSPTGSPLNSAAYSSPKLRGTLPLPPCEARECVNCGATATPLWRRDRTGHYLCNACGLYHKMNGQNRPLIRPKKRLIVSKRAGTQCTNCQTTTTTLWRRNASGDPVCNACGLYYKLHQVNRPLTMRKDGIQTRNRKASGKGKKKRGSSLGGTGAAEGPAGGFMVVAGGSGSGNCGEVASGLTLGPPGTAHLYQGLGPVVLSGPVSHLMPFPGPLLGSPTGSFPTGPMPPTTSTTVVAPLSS
UniProt Q9BXW9, sequence (Q9BXW9 whole entry, looked up): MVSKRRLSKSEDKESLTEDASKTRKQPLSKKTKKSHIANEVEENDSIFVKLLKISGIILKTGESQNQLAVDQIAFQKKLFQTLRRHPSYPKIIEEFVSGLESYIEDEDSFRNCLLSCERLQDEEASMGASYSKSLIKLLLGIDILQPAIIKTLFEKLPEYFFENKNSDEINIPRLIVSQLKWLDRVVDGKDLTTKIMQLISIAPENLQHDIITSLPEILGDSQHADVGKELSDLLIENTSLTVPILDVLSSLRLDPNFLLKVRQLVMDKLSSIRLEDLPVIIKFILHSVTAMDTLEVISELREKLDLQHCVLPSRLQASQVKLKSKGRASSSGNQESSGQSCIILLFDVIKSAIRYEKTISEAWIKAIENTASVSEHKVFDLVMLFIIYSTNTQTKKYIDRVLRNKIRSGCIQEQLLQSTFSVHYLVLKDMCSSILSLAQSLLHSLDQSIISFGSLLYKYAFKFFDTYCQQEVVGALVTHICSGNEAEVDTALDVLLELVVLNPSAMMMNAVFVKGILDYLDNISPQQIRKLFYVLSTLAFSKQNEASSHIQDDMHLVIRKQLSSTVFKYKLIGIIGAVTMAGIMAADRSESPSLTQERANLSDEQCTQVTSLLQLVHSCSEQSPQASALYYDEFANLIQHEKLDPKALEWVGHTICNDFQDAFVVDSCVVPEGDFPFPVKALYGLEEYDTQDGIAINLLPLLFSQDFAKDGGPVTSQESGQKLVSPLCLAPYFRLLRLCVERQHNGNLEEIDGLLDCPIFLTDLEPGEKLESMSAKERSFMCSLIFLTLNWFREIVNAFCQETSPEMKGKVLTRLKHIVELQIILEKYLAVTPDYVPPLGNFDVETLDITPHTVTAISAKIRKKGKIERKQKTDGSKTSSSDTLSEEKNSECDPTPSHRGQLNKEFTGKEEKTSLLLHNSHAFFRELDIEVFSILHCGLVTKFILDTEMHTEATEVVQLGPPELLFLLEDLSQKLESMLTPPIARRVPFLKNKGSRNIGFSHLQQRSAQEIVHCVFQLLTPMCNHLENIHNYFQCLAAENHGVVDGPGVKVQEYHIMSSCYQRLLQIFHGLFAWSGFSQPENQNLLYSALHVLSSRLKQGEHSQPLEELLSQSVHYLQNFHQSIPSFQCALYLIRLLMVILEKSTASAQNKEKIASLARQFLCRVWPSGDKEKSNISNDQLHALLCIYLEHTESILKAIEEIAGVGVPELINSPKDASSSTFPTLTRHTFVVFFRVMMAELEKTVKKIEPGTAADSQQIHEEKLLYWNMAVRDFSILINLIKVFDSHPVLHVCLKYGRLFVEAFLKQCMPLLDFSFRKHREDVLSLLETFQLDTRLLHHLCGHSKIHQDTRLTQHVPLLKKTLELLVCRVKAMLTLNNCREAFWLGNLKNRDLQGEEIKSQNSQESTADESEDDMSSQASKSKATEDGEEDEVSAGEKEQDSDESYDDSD
UniProt P78417, sequence (P78417 whole entry, looked up): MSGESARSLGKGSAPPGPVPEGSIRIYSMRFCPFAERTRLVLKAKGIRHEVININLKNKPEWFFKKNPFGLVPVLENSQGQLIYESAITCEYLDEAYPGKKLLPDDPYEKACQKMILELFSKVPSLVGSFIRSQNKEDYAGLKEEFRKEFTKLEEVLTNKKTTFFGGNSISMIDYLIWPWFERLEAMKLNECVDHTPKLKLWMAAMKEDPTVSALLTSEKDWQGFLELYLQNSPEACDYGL
UniProt Q00403, sequence (Q00403 whole entry, looked up): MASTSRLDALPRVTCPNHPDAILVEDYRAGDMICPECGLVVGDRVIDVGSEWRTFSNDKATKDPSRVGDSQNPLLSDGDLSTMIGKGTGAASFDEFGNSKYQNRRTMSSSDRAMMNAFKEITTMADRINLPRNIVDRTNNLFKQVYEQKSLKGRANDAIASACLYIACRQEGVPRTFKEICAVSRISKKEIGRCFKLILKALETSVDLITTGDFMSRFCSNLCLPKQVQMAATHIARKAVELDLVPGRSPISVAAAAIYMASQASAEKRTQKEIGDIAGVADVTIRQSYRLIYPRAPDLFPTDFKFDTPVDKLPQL
UniProt Q1KMD3, sequence (Q1KMD3 whole entry, looked up): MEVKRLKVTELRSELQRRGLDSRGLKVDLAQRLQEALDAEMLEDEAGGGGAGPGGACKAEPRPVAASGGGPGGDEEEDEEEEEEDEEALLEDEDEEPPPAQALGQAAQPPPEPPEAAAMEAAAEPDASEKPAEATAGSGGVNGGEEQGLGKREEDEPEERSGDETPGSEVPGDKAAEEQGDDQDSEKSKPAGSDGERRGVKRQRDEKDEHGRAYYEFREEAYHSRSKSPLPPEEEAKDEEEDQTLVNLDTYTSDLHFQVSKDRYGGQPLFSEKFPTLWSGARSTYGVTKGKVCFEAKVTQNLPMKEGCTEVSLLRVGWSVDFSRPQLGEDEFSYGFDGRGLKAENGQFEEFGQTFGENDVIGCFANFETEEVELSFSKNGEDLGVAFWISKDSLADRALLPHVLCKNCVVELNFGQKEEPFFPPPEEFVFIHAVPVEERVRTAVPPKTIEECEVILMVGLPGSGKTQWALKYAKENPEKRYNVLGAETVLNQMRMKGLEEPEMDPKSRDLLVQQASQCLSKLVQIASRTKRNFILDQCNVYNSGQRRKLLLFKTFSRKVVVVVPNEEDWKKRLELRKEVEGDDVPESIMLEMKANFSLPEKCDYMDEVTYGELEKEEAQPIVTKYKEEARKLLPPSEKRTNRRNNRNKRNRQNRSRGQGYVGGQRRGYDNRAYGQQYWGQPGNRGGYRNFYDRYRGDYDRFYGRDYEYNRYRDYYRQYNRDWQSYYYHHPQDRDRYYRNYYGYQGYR
UniProt O00291, sequence (O00291 whole entry, looked up): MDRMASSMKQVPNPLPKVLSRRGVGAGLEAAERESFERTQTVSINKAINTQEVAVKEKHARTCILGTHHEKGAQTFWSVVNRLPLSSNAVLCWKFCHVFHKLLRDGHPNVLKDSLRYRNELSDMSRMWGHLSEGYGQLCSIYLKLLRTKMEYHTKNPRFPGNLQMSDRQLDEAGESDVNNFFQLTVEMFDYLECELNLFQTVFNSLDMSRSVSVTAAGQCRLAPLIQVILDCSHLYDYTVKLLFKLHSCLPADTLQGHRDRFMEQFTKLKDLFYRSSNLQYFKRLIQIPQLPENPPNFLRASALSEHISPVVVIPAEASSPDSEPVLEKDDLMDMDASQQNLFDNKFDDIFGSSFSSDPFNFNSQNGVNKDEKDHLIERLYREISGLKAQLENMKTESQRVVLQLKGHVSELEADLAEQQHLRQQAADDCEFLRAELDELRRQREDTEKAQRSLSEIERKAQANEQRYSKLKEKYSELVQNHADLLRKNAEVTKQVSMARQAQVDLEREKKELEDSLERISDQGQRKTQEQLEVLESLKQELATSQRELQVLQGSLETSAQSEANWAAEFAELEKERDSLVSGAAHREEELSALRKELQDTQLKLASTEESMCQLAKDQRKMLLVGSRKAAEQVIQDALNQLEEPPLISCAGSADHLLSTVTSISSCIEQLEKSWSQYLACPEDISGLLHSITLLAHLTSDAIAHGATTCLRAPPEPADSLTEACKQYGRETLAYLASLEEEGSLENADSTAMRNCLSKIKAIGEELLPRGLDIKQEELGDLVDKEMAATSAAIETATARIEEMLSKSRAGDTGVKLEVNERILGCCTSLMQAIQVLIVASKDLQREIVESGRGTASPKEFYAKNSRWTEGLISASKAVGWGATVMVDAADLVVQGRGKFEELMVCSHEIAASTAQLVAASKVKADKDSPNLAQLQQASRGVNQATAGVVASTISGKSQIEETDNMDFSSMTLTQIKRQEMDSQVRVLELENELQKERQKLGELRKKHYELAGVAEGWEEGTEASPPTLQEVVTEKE

Target | log2 fold change [1] | log2 fold change (volasertib) | log2 fold change [2] | log2 fold change (epoxomicin) | log2 fold change [3] | log2 fold change [4] | log2 fold change [5] | log2 fold change (rosiglitazone) | log2 fold change [6] | log2 fold change [7] | log2 fold change (saracatinib) | log2 fold change (sotrastaurin) | log2 fold change (alvocidib) | log2 fold change (Tubastatin A) | log2 fold change [8] | log2 fold change (defactinib) | log2 fold change (rucaparib) | log2 fold change [9] | log2 fold change (encorafenib) | log2 fold change [10]
GSTO1 (UniProt P78417) | 0.005 | 0.08 | 0.009 | 0.013 | 0.036 | -0.052 | -0.007 | 0.018 | -0.082 | 0.084 | 0.027 | 0.094 | -0.016 | -0.021 | -0.034 | 0.001 | -0.09 | -0.004 | 0.001 | 0
GMEB1 (UniProt Q9Y692) | -0.071 | -0.281 (active) | 0.039 | 0.059 | -0.056 | -0.05 | -0.045 | 0.096 | -0.07 | -0.014 | -0.055 | -0.06 | -0.123 | -0.022 | 0.028 | -0.06 | -0.047 | -0.051 | 0.043 | -0.003
HIP1 (UniProt O00291) | 0.027 | -0.23 | -0.095 | 0.085 | 0.005 | 0.031 | -0.045 | -0.007 | -0.063 | -0.148 | 0.078 | -0.079 | -0.102 | 0.038 | 0.008 | -0.001 | 0.065 | -0.024 | -0.048 | -0.001
GTF2B (UniProt Q00403) | -0.076 | -0.323 (active) | 0.091 | 0.096 | -0.04 | -0.015 | 0.147 | 0.083 | -0.002 | -0.193 | -0.155 | -0.103 | -0.22 | 0.135 | -0.013 | -0.144 | -0.017 | 0.026 | 0.023 | -0.01
GATA1 (UniProt P15976) | 0.134 | 0.076 | -0.036 | 0.152 | -0.026 | 0.04 | -0.084 | -0.021 | 0.046 | 0.119 | 0.097 | -0.042 | 0.128 | -0.049 | 0.104 | 0.088 | 0.086 | -0.014 | 0.054 | 0
FOXK1 (UniProt P85037) | 0.429 | -0.017 | 0.035 | 0.027 | -0.094 | 0.041 | -0.001 | -0.077 | -0.289 | 0.456 | 0.214 | -1.37 (active) | -1.01 (active) | -0.112 | 0.2 | -0.941 | -0.759 | 0.615 | 0.054 | -0.111
IDI1 isoform 2 (UniProt Q13907) | 0.055 | 0.127 | -0.05 | -0.079 | -0.008 | -0.081 | -0.065 | -0.01 | -0.004 | -0.005 | 0.01 | 0.065 | -0.017 | -0.174 | -0.002 | -0.006 | -0.124 | 0.002 | -0.001 | 0.044
HOOK3 (UniProt Q86VS8) | -0.151 | -0.395 (active) | 0.034 | 0.004 | 0.006 | -0.017 | 0.005 | 0.09 | 0.031 | -0.358 (active) | -0.016 | -0.166 | 0.003 | -0.019 | 0.013 | -0.005 | -0.063 | -0.008 | 0.022 | -0.007
HIST2H3A (UniProt Q71DI3) | -0.206 | 0.111 | -0.023 | -0.003 | -0.185 | 0.315 | -0.124 | 0.011 | 0.56 | 0.09 | -0.196 | 0.063 | 0.165 | 0.17 | -0.166 | 0.339 | 0.306 | 0.185 | -0.063 | 0.093
HNRNPUL2 (UniProt Q1KMD3) | 0.172 | 0.135 | -0.023 | -0.084 | -0.036 | 0.092 | -0.012 | -0.007 | 0.131 | -0.013 | -0.023 | 0.039 | 0.166 | 0.065 | -0.06 | 0.259 (active) | 0.125 | -0.017 | 0.007 | 0.006
HECTD1 (UniProt Q9ULT8) | 0.107 | -0.221 | 0.063 | 0.012 | -0.041 | 0 | 0.016 | 0.056 | 0.17 | -0.054 | -0.184 | -0.066 | 0.111 | 0.071 | 0.033 | -0.026 | 0.056 | -0.001 | -0.154 | -0.018
FANCD2 isoform 1 (UniProt Q9BXW9) | -0.229 | -0.251 | 0.118 | -0.307 | -0.04 | -0.055 | 0.026 | 0.062 | -0.009 | -0.233 | -0.038 | 0.017 | -0.102 | -0.053 | -0.126 | -0.145 | 0.051 | 0.028 | 0.009 | -0.029
HRAS (UniProt P01112) | -0.014 | 0.057 | -0.028 | 0.104 | 0.007 | -0.082 | -0.125 | -0.159 | -0.033 | 0.048 | 0.002 | 0.091 | -0.075 | 0.014 | -0.015 | -0.012 | 0.072 | 0.077 | -0.042 | 0.062
HADHB (UniProt P55084) | 0.082 | 0.462 | 0.123 | 0.05 | 0.161 | -0.223 | 0.015 | -0.039 | -0.058 | -0.223 | -0.111 | 0.011 | -0.283 | 0.027 | 0.064 | -0.18 | 0.131 | 0.62 (active) | 0.001 | -0.223
GATD1 (UniProt Q8NB37) | -0.023 | -0.009 | -0.032 | 0.078 | 0.013 | -0.034 | -0.02 | 0.013 | 0.011 | -0.049 | 0.077 | 0.057 | -0.084 | 0.06 | -0.079 | 0.001 | -0.004 | -0.022 | 0 | 0.011

Reference: the supplement of paper PMC10849652
